The structures appear in SMILES notation. This is part of a sample that, as a whole, favours compounds with a hit. Of some 83,000 tested, about 20% had one in any assay.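 Assay: single dose, 48 h. Readout: percent growth (0 = no net growth; negative = cell death). Active: <10.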 Values without a mark were called inactive. Active and inactive are the calls of the source.

Some test systems named below: EKVX NSCLC; SN12C renal; UO-31 renal; TK-10 renal; ACHN renal; CAKI-1 renal; A498 renal; CCRF-CEM leukemia; MOLT-4 leukemia; SR leukemia.
What all share (experiment): NCI-60 one-dose screen, 48 h (100 = growth as untreated, 0 = no growth, -100 = all killed)
Common to all, as to conditions: 10 µM

For the compound `COc1cc2nc(Nc3cccc(NC(C)=O)c3)nc(N)c2cc1OC`, the growth in the assay with EKVX NSCLC is 133%; with SN12C renal, 95.5%; in the assay on UO-31 renal, 78.4%; in the assay on TK-10 renal it was 150%; with ACHN renal it was 102%; in the assay with CAKI-1 renal, 127%. Further, the growth was 95% with A498 renal, -71.1% (active) with CCRF-CEM leukemia, -89.5% (active) in the assay on MOLT-4 leukemia and 107% in the assay on SR leukemia.
Take `COc1cc(-c2nc(-c3nnc(-c4ccccc4Cl)o3)c3ccccn23)cc(OC)c1OC`: the growth with EKVX NSCLC was 92.2%; in the assay with SN12C renal, 82.9%; in the assay with UO-31 renal it was 67.6%; with TK-10 renal, 106%; with ACHN renal, 68.3%; in the assay on CAKI-1 renal, 86.2%. The figures for the growth in the assay on A498 renal, in the assay on MOLT-4 leukemia and with SR leukemia were 84.3%, 56.3% and 72.2%, respectively.
With `CSc1cc(SC)ncn1`, the growth in the assay with EKVX NSCLC is 107%; in the assay on SN12C renal, 94.4%; in the assay on UO-31 renal it was 86.7%; in the assay with TK-10 renal it was 94%; with ACHN renal, 107%; with CAKI-1 renal, 106%. For the same compound, the growth is 98.8% in the assay with A498 renal, 94% in the assay with CCRF-CEM leukemia, 105% with MOLT-4 leukemia and 98.2% with SR leukemia.
Consider `Clc1cccc(-c2nc(-c3cccs3)no2)c1`, for which the growth is 85.4% in the assay with EKVX NSCLC; 97.1% with SN12C renal; 74.1% in the assay with UO-31 renal; 110% with TK-10 renal; 96.3% in the assay on ACHN renal; 103% in the assay on CAKI-1 renal. Moreover, the growth in the assay with A498 renal is 93.1%; in the assay on CCRF-CEM leukemia, 78.3%; in the assay with MOLT-4 leukemia it was 86.3%; in the assay with SR leukemia it was 85.7%.
Consider `COC(=O)c1c(-c2ccccc2)csc1NC(=O)c1c(-c2ccccc2)noc1C`, for which the growth in the assay on EKVX NSCLC was 58.7%; in the assay with SN12C renal it was 44.8%; in the assay with UO-31 renal it was 26%; with TK-10 renal, 55.9%; with ACHN renal, 31.5%; in the assay on CAKI-1 renal, 6.32% (active). In addition, the growth in the assay on A498 renal is 67.8%; with CCRF-CEM leukemia it was 35%; with MOLT-4 leukemia, 15.9%; with SR leukemia, -17.2% (active).
As to `CCc1ccc2c(c1)N(CCO)C1=C(C(=O)OC1)C2c1ccccc1` (stereo not given), the growth in the assay with EKVX NSCLC is 104%; with SN12C renal it was 105%; in the assay with UO-31 renal, 88.9%; in the assay on TK-10 renal, 91.8%; with ACHN renal, 88.6%; with CAKI-1 renal, 101%. Besides, the growth with A498 renal is 73.4%; with CCRF-CEM leukemia it was 91.9%; in the assay on MOLT-4 leukemia it was 83%; with SR leukemia it was 63.6%.
Turning to `Fc1ccc(-c2nnc(-c3c(-c4ccc(F)cc4)nc4ccccn34)o2)cc1`, the growth in the assay with EKVX NSCLC is 95.3%; in the assay with SN12C renal it was 77.2%; with UO-31 renal, 83.8%; with TK-10 renal, 102%; in the assay on ACHN renal, 83.2%; in the assay on CAKI-1 renal, 91.1%. In addition, the growth in the assay on A498 renal is 62%; in the assay with CCRF-CEM leukemia, 95.4%; in the assay with MOLT-4 leukemia, 100%; in the assay with SR leukemia, 47.3%.
For the compound `CCCCCCCCCCCCCCCCN(C(C)c1ccccc1)S(=O)(=O)c1ccc(OC)c(N)c1` (stereo not given), the growth is 114% in the assay on EKVX NSCLC; 118% in the assay on SN12C renal; 89.2% in the assay with UO-31 renal; 122% in the assay with TK-10 renal; 106% with ACHN renal; 96.5% in the assay on CAKI-1 renal. Also, the growth in the assay on A498 renal is 123%; in the assay on CCRF-CEM leukemia it was 97.5%; in the assay on MOLT-4 leukemia it was 98.8%; in the assay on SR leukemia, 94.2%.
For `O=C1CC[C@@H]2CCCC[C@@H]2C1`, the growth is 99.1% in the assay with EKVX NSCLC; 95.9% in the assay with SN12C renal; 75.2% in the assay with UO-31 renal; 114% in the assay on TK-10 renal; 100% in the assay on ACHN renal; 102% with CAKI-1 renal. Further, the growth with A498 renal was 108%; in the assay on MOLT-4 leukemia, 96.5%; with SR leukemia it was 94.7%.
Regarding `Clc1ccccc1N=Cc1ccc2c(c1)OCO2`, the growth is 99.7% with EKVX NSCLC; 92% with SN12C renal; 80% in the assay on UO-31 renal; 107% with TK-10 renal; 111% in the assay with ACHN renal; 93.6% in the assay with CAKI-1 renal. Also, the growth with A498 renal was 102%; in the assay on CCRF-CEM leukemia it was 88.8%; in the assay with MOLT-4 leukemia, 87.9%; in the assay on SR leukemia, 89%.
With `CCCCCCCCCCCCC1C/C=C\CCCC(=O)O1` (stereo not given), the growth is 94% with EKVX NSCLC; 119% with SN12C renal; 93.1% in the assay on UO-31 renal; 113% with TK-10 renal; 104% with ACHN renal; 113% with CAKI-1 renal. For the same compound, the growth in the assay on A498 renal was 128%; with MOLT-4 leukemia, 37.4%; in the assay on SR leukemia it was -18.4% (active).
As for `Clc1ccc(-c2cn(-c3ccccc3)c(-c3ccccc3)n2)c(Cl)c1`, the growth is 50.5% in the assay with EKVX NSCLC; 12.2% in the assay on SN12C renal; -66.9% (active) with UO-31 renal; -82.9% (active) with TK-10 renal; -100% (active) in the assay on ACHN renal; -22.8% (active) with CAKI-1 renal. Moreover, the growth is -28.3% (active) in the assay on A498 renal, 34.8% with CCRF-CEM leukemia, 6.15% (active) with MOLT-4 leukemia and -51.6% (active) with SR leukemia.
`CCc1ccc2c(c1)N(CCO)C1=C(C(=O)OC1)C2c1cc(OC)c(OC)c(OC)c1` (stereo not given): the growth in the assay on EKVX NSCLC is 29.9%; with SN12C renal, 28.8%; in the assay on UO-31 renal, 35.5%; in the assay on TK-10 renal, 57.9%; in the assay on ACHN renal, 32.2%; with CAKI-1 renal it was 11.4%. In addition, the growth in the assay with A498 renal is -13.7% (active); in the assay with CCRF-CEM leukemia, 10.2%; with MOLT-4 leukemia, 11.4%; in the assay on SR leukemia, 12%.
Consider `C=C(Cl)[C@@](Cl)(CBr)CC[C@@H](Br)C(C)(C)Cl`, for which the growth in the assay on EKVX NSCLC is -79% (active); in the assay on SN12C renal, 72%; with UO-31 renal, -96.8% (active); with TK-10 renal it was -98.9% (active); in the assay on ACHN renal, -99.4% (active); in the assay on CAKI-1 renal, -98.7% (active). For the same compound, the growth in the assay on A498 renal was 99.3%; in the assay on CCRF-CEM leukemia, 94.3%; in the assay on MOLT-4 leukemia, 81.1%; in the assay with SR leukemia, 75.6%.
`CCCCN(CCCC)c1cc(C(=O)CCCCCN)c2ccccc2n1`: the growth in the assay on EKVX NSCLC is 24%; in the assay with SN12C renal it was 89.7%; in the assay on UO-31 renal, -21.9% (active); with TK-10 renal, 82.6%; in the assay with ACHN renal it was 85.5%; in the assay with CAKI-1 renal it was -45.4% (active). Moreover, the growth in the assay with A498 renal was 72.6%; with CCRF-CEM leukemia, -70.4% (active); in the assay on MOLT-4 leukemia it was -61.5% (active); in the assay with SR leukemia, -69.3% (active).
For the compound `NC1=NC(=O)C(c2ccccc2)(c2ccccc2)S1`, the growth with EKVX NSCLC is 107%; in the assay on SN12C renal, 106%; with UO-31 renal, 73.9%; in the assay on TK-10 renal, 100%; with ACHN renal it was 107%; in the assay on CAKI-1 renal it was 114%. For the same compound, the growth in the assay with A498 renal was 106%; in the assay on CCRF-CEM leukemia, 97.1%; with MOLT-4 leukemia, 97.5%; in the assay with SR leukemia, 94.8%.
Turning to `O=C(CC(C(=O)c1ccccc1)N1CCOCC1)c1ccccc1` (stereo not given), the growth was 99.2% in the assay with EKVX NSCLC; 87.3% in the assay on SN12C renal; 89.9% in the assay with UO-31 renal; 90.8% in the assay with TK-10 renal; 97.3% in the assay on ACHN renal; 100% with CAKI-1 renal. The growth in the assay on A498 renal is 89.9%; in the assay on CCRF-CEM leukemia it was 9.08% (active); in the assay with MOLT-4 leukemia it was 45.7%; in the assay with SR leukemia it was 28.5%.
For the compound `COc1cc(Cc2cc(-c3ccc(Cl)cc3)n[nH]c2=O)ccc1O`, the growth with EKVX NSCLC is -26% (active); in the assay with SN12C renal it was 98%; in the assay on UO-31 renal, 83.9%; with TK-10 renal, 157%; in the assay on ACHN renal, 109%; in the assay on CAKI-1 renal it was 132%. Also, the values for the growth with A498 renal and with MOLT-4 leukemia were 104% and -59.9% (active), respectively.
Turning to `COc1ccc2c(c1)C(=O)c1c-2c(=O)n(CCCN(C)C)c2cc(OC)c(OC)cc12`, the growth with EKVX NSCLC was 113%; in the assay on SN12C renal it was 53.1%; in the assay on UO-31 renal it was 64.6%; in the assay on TK-10 renal, 102%; in the assay on ACHN renal, 31.9%; with CAKI-1 renal it was 10.6%. The growth in the assay on A498 renal is 85.5%; in the assay on CCRF-CEM leukemia it was 15.4%; with MOLT-4 leukemia it was 13.8%; in the assay with SR leukemia, 1.53% (active).
